# Data as given in the supplement of paper PMC10646978.
# ± gives the standard deviation.
# Legend:
# Conditions in all cases: modulator concentration 10 µM
# [1] = system: RAW-Dual (murine macrophage reporter line); test: NF-kB reporter (SEAP) activity fold change vs agonist alone; higher = enhanced NF-kB activity
# Outline: (§1)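 RAW-Dual murine macrophage reporter cells were plated at 50 000 per well in 384-well plates, pin-transferred compound to 10 μM final, and pre-incubated for 1 hour at 37 °C before a PRR agonist was added and the cells incubated overnight. NF-κB activity was read from supernatant SEAP with QUANTI-Blue at 620 nm absorbance, and IRF activity from Lucia luciferase with QUANTI-Luc by luminescence. Each signal was expressed as fold change by dividing by the mean agonist-only control on the same plate. Two replicate plates were averaged, with errors obtained by propagation.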
# [2] = system: RAW-Dual (murine macrophage reporter line); test: IRF reporter (Lucia luciferase) activity fold change vs agonist alone; higher = enhanced IRF activity
# Outline: as §1
# [3] = system: RAW-Dual (murine macrophage reporter line); test: viability score (confluency relative to resting cells, overnight) (fraction); higher = more viable, active = viable (0.7 or more)
# Outline: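 Compound was added at a final 10 μM to RAW-Dual macrophages in 384-well plates and left overnight. Confluency was imaged with IncuCyte, and two masks were generated in IncuCyte software over all imaged wells. Each viability score is confluency relative to resting cells, and a compound met the cutoff only when both masks were above 70% of resting cells.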
# [4] = agonist: CpG ODN 1826 0.5 ug/mL
SMILES,"NF-kB reporter [1, 4]",NF-kB reporter ([1]; agonist: LPS 0.1 ug/mL),NF-kB reporter ([1]; agonist: MPLA […]),IRF reporter ([2]; agonist: 3'3'-cGAMP 10 ug/mL),IRF reporter ([2]; agonist: LPS 0.1 ug/mL),IRF reporter ([2]; agonist: MPLA […]),viability score [3]
CCCc1cc(=O)[nH]c(=S)[nH]1,1.37 ± 0.11,1.07 ± 0.05,1.3 ± 0.11,0.611 ± 0.028,1.03 ± 0.082,0.903 ± 0.076,1.02 (active)
Brc1ccc2ncnc(Nc3ccccc3)c2c1,1.03 ± 0.12,1.25 ± 0.097,1.04 ± 0.029,0.357 ± 0.021,0.629 ± 0.039,0.731 ± 0.08,1 (active)
COC(=O)c1cc(NC(=O)C2CCCC2)cc(C(=O)OC)c1,0.969 ± 0.18,1 ± 0.13,1.15 ± 0.13,0.871 ± 0.09,1.13 ± 0.28,0.97 ± 0.14,0.633 (inactive)
COCc1cc(C)nc2sc(C(=O)c3cccc([N+](=O)[O-])c3)c(N)c12,0.804 ± 0.063,0.719 ± 0.034,0.78 ± 0.29,0.943 ± 0.043,1.36 ± 0.12,1.53 ± 0.14,1.01 (active)
C#CCC(Cc1cnc2nc(N)nc(N)c2n1)c1ccc(C(=O)N[C@@H](CCC(=O)O)C(=O)O)cc1 (some centres undefined),0.605 ± 0.045,0.856 ± 0.14,0.778 ± 0.038,0.774 ± 0.18,0.955 ± 0.032,0.911 ± 0.083,0.667 (inactive)
NC(CO)(CO)CO,1.16 ± 0.24,1.1 ± 0.22,1.01 ± 0.11,0.964 ± 0.11,1.19 ± 0.12,0.966 ± 0.15,1 (active)
CCCCCCCCCCC[C@@H](C[C@@H]1OC(=O)[C@H]1CCCCCC)OC(=O)[C@H](CC(C)C)NC=O,1.1 ± 0.083,0.92 ± 0.058,1.02 ± 0.044,1.04 ± 0.23,0.927 ± 0.048,0.923 ± 0.12,1 (active)
COc1ccc(OS(=O)(=O)c2ccc3cc(OC)ccc3c2)cc1,0.982 ± 0.088,1.14 ± 0.089,1.06 ± 0.068,1 ± 0.035,1.43 ± 0.1,1.03 ± 0.15,1 (active)
Cc1cc(C)n(CCC(=O)N2CCc3nc4ccc(F)cn4c(=O)c3C2)n1,1.02 ± 0.051,0.938 ± 0.098,1.01 ± 0.1,1.03 ± 0.06,1.27 ± 0.079,1.21 ± 0.12,1 (active)
Cc1ccc2c(c1)C1(c3ccccc3)Nc3ccc(C)cc3C1(c1ccccc1)N2 (centres undefined),0.878 ± 0.082,0.904 ± 0.078,0.86 ± 0.085,0.864 ± 0.071,0.996 ± 0.14,0.969 ± 0.19,1.02 (active)
O=C1C=C(c2c(O)ccc3ccccc23)c2ccccc2C1=O,1.19 ± 0.21,0.399 ± 0.055,1.66 ± 0.19,0.0196 ± 0.0013,1.44 ± 0.18,0.656 ± 0.074,0.556 (inactive)
CSc1ccc(C(=O)O)s1,1.02 ± 0.13,1.08 ± 0.09,1.03 ± 0.065,1.01 ± 0.21,1.03 ± 0.059,1.03 ± 0.15,1.01 (active)
CCOc1ccc(Nc2nc(Nc3ccc(OCC)cc3)nc(N3CCOCC3)n2)cc1,0.35 ± 0.02,1.76 ± 0.13,2.82 ± 0.16,1.14 ± 0.083,4.42 ± 3,4.93 ± 2.5,0.762 (active)
COc1ncc(-c2ccc3nccc(-c4ccnnc4)c3c2)cc1NS(=O)(=O)c1ccc(F)cc1F,1.56 ± 0.067,1.79 ± 0.14,3.01 ± 0.16,0.389 ± 0.051,1.2 ± 0.1,2.66 ± 0.33,0.33 (inactive)
O=C(C=Cc1cc([N+](=O)[O-])ccc1O)c1ccc(Cl)cc1,0.614 ± 0.052,0.81 ± 0.046,1.26 ± 0.21,0.496 ± 0.023,1.28 ± 0.074,1.25 ± 0.11,0.983 (active)
CN(C)CC#CCNC(=O)Nc1ccc(C(F)(F)F)cc1,0.935 ± 0.33,0.899 ± 0.045,0.874 ± 0.058,0.425 ± 0.016,1.06 ± 0.22,1.22 ± 0.13,1 (active)
COC(=O)[C@H](c1ccccc1Cl)N1CCc2sccc2C1.O=S(=O)(O)O,0.811 ± 0.21,0.993 ± 0.28,1.06 ± 0.12,1.11 ± 0.081,1.02 ± 0.29,0.955 ± 0.22,0.954 (active)
CC12CCC(CC1)C(C)(C)O2,1.17 ± 0.28,1.05 ± 0.14,0.968 ± 0.074,0.956 ± 0.033,1.21 ± 0.15,1.15 ± 0.12,0.994 (active)
CNC(=O)c1cc(Oc2ccc(NC(=O)Nc3ccc(Cl)c(C(F)(F)F)c3)c(F)c2)ccn1.O,0.151 ± 0.012,0.0887 ± 0.0079,0.42 ± 0.035,0.0171 ± 0.0034,0.0276 ± 0.0016,0.0325 ± 0.0049,0.448 (inactive)
COc1ccc(C=NNC(=O)c2ccc(CN3CCOCC3)cc2)cc1[N+](=O)[O-],1.01 ± 0.085,1.06 ± 0.089,0.961 ± 0.067,1.04 ± 0.039,1.47 ± 0.14,1.28 ± 0.11,0.988 (active)
Cc1ccc(S(=O)(=O)Nc2ccccc2-c2nc3ccccc3o2)cc1,2.45 ± 0.19,1.24 ± 0.081,1.45 ± 0.051,0.323 ± 0.033,1.09 ± 0.048,1.21 ± 0.08,0.713 (active)
CN(C)c1nc(CNC(=O)CSc2nc3ccccc3o2)nc(N(C)C)n1,1.01 ± 0.07,1.13 ± 0.12,1.01 ± 0.067,0.959 ± 0.048,1.05 ± 0.063,1 ± 0.078,0.979 (active)
O=C1CCCC2=C1C(c1ccc(C(F)(F)F)cc1)Nc1ccc(C(=O)c3ccccc3)cc1N2 (centres undefined),0.885 ± 0.08,1.19 ± 0.068,0.759 ± 0.045,1.55 ± 0.091,1.36 ± 0.14,1.04 ± 0.12,0.942 (active)
NC(=O)c1c(NC(=O)CN2C(=O)C(=Cc3ccc(Cl)cc3Cl)SC2=S)sc2c1CCCC2,0.936 ± 0.081,1.07 ± 0.067,0.885 ± 0.058,0.841 ± 0.028,1.23 ± 0.092,1.03 ± 0.29,0.997 (active)
CCOC(=O)c1ccc(N)cc1.Cl,0.872 ± 0.12,1.03 ± 0.12,0.997 ± 0.056,0.819 ± 0.036,1.25 ± 0.1,0.977 ± 0.13,0.996 (active)
CC(=O)Nc1cc2nc3ccccc3nc2cc1NC(C)=O,0.964 ± 0.11,1.05 ± 0.11,0.955 ± 0.041,1.09 ± 0.28,1.05 ± 0.092,0.988 ± 0.3,1 (active)
CC#CC(=O)Nc1ccc(N2CCOCC2=O)c(C)c1,0.993 ± 0.062,1.01 ± 0.086,1.01 ± 0.092,0.961 ± 0.058,0.913 ± 0.084,0.865 ± 0.14,1.01 (active)
